Most compounds without a hit are left out; they make up all but 6.2% or so of the library.
HT1080-NT tox: kills 2HG-producing HT-1080-NT fibrosarcoma cells; HT-1080-NT fibrosarcoma viability, CellTiter-Glo ATP luminescence, 48 h; Potency, µM (highest dose often 46.1 µM), for the others: at the top dose activity, negative = less viability, actives largely listed as cytotoxic; 360,000 tested, 1.6% active;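 further: NT is the 2HG producing partner of a matched IDH1 knockdown line; 0% = DMSO-treated cells and -100% = media-only wells without cells; nearly all actives have a fitted effect of over 55% in size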
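Compounds were tested in concentration-response format on HT-1080-NT cells for 48 hours at 37 degrees C. Cell viability came from CellTiter-Glo luminescence; curves were classified by r2, response magnitude and activity.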
KB-V1 cytotox: kills drug-selected multidrug resistant KB-V1 cells; KB-V1 MDR cells viability, CellTiter-Glo, 72 h; Potency, µM (highest dose often 46.1 µM), most hits filed as cytotoxic; 400,000 tested, 3.4% active; further: on the % scale 0 is the no-effect control and ±100 the full control effect; nearly all actives have a fitted effect of over 60% in size
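KB-V1, DMEM (no phenol red) + 10% FBS; cpd pin-transferred, titration series; 72 h, 37 degrees C; CellTiter-Glo, luminescence. Data normalized, curve-fit.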
HT1080 IDH1KD tx: HT-1080 IDH1 knockdown cell toxicity (counter line) | HT-1080 IDH1 knockdown viability, ATP luminescence, 48 h | Potency, µM (titrated, usually from 46.1 µM), inactives show at the top dose activity, negative = toxicity, hits mostly cytotoxic | 360,000 tested, 2% active | AID 686971;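 further: 0% = DMSO wells and -100% = cell-free medium wells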
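Luminescent ATP read-out (CellTiter-Glo, 10 min at room temperature) after 48 h compound exposure at 37 °C gave viability of IDH1-knockdown HT-1080 cells. Activity was normalised to DMSO and cell-free wells, then fitted as concentration-response curves.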
KB-3-1 tox: kills parental KB-3-1 adenocarcinoma cells; Potency, µM (doses to about 46.1 µM), actives largely listed as cytotoxic; KB-3-1 viability, CellTiter-Glo ATP luminescence, 72 h; 400,000 tested, 1.4% active; further: on the % scale 0 is the no-effect control and ±100 the full control effect; nearly all actives have a fitted effect of over 60% in size
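KB-3-1 cells, DMEM (no phenol red) + 10% FBS; compound by pin transfer, 72 h, 37 °C. Readout: CellTiter-Glo luminescence after 10 min. Data normalized, curve-fitted.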
ATXN2 expr inh: reduces ATXN2 reporter expression in HEK-293 cells; 360,000 tested, 0.72% active; HEK-293 ATXN2-luciferase reporter, luminescence, 24 h; AID 1745845; Potency, µM (series often up to 57 µM), for inactives: top-dose activity change, negative = inhibition, hits mostly inhibitors; further: on the % scale 0 is the no-effect control and ±100 the full control effect; nearly all actives have a fitted effect of over 55% in size
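ATXN2-luciferase reporter cells (luciferase flanked by upstream and downstream ATXN2 gene portions) were treated 24 h at 37 °C with compounds at up to 57 uM. SteadyGlo luminescence gave expression; GF-AFC fluorescence gave viability.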
ATXN viability: reduces viability in counter-screen for ATXN expression inhibitors; 400,000 tested, 0.49% active; S2 cells (HEK-293 line with an ATXN2-luciferase reporter) viability, CellTiter-Fluor protease fluorescence, 24 h; Potency, µM (top dose mostly 56.7 µM), actives largely listed as cytotoxic; further: nearly all actives have a fitted effect of over 40% in size
Active calls of the source: *; i = inactive; ? = inconclusive; · = no result shown; [ ] = dose if it differs, or a comment. The call rests on the fitted dose curve; in most records, active means well fitted curve in the direction sought with a large enough effect; inconclusive means small, poorly fitted or top-dose-only effect, or another doubt; inactive means no such curve, though single readings can be large; an effect the other way counts as inactive or inconclusive. Potency means the concentration at half of the fitted maximal effect.

SMILES	HT1080-NT tox	KB-V1 cytotox	HT1080 IDH1KD tx	KB-3-1 tox	ATXN2 expr inh	ATXN viability
Clc1ccc(OCCn2cnc3ccccc32)cc1	-13.8%	i	-13.8%	i	24.1%	i
Cc1ncc2c(c1CNS(=O)(=O)N(C)C)CCN(C(=O)/C=C/c1ccccc1Cl)C2	·	·	·	·	·	i
Cc1cc2c3c(c1)C(C)(c1ccccc1)CC(C)(C)N3C(=O)C21C(C#N)=C(N)OC2=C1C(=O)CC(C)(C)C2 (configuration not stated)	-1.1%[9.24 µM]	20.6µM*	17.8µM*	?	?	?
COc1cccc(-n2c(=O)c3cc(OC)c(OC)cc3n(CC(=O)Nc3ccccc3)c2=O)c1	·	i	·	i	0.5%	i
O=C(N/N=C/c1cccc(F)c1)c1cc(-c2ccco2)nc2ccccc12	?	?	16.4µM*	?	12.6%	?
O=C1NC[C@H](CCCCN2C[C@H](Cc3ccccc3)N(CCC3CCCCC3)C(=O)C2=O)N(CCc2ccc(O)cc2)C1=O	10.5%	i	0.0%	i	11.1%	i
C=C1C(=O)C=C[C@]2(C)C[C@@H]3OC(=O)[C@](C)(O)[C@H]3C[C@@H]12	?	?	?	?	10µM*	?
c1ccc(CSc2ccc(-c3ccc4c(c3)OCO4)nn2)cc1	-14.5%	i	-5.5%	16.4µM*	-5.7%	i
Cc1ccc(-c2csc(C(O)(c3ccccc3)C(F)(F)F)n2)cc1C (configuration not stated)	25.9µM*	i	?	i	-23.6%	?
COc1cccc(-c2cnc(C(O)c3cccc(CN4CCCCC4)c3)[nH]2)c1 (configuration not stated)	8.2%	i	4.9%	i	8.5%	i
C=CCN(C(=O)c1cccc(S(=O)(=O)N2CCN(C)CC2)c1)c1nc(-c2ccccc2)cs1	23.1µM*	i	?	?	-23.6%	i
CCOc1ccc(S(=O)(=O)N(CC(=O)Nc2cccnc2)c2ccc(F)cc2)cc1	3.5%	?	-2.7%	?	-7.4%	i
Cc1cc(C(C)(C)C)ccc1OCCCCN1CCCC1	-10.2%	i	-6.4%	i	-14.1%	i
CCCNC(=O)c1cnn2c(C(F)F)cc(-c3ccccc3)nc12	·	i	·	i	-30.1%	·
Fc1ccccc1CCNc1c2c(nc3ncnn13)CCCC2	0.2%	i	-10.2%	?	-26.1%	i
COc1cc(NC(=O)Nc2nnc([C@@H]3C[C@H](O)[C@@H](CO)O3)s2)cc(OC)c1OC	17.4%	i	3.8%	i	7.6%	i
CC(C)(C)COc1ccc(-n2cc(C(=O)O)cn2)cc1C#N	·	·	·	·	103.0%	·
CN(Cc1ccc(OC(F)F)cc1)C(=O)c1cccc(S(=O)(=O)N2CCN(c3ccccc3)CC2)c1	-5.9%	i	-18.9%	7.31µM*	-30.9%	?
COCCCNC(=O)c1ccc2sc(C3=C[C@@H](O)[C@@H](O)[C@@H](CO)O3)nc2c1	?	i	10.6%	i	10.1%	i
CCN(CC)CCCNC(=O)Cn1nc(N2CCN(c3ccccc3OC)CC2)ccc1=O	·	i	·	i	0.9%	i
COc1cc(OC)cc(C(=O)N2CCCC(n3cc(C(=O)NCC(C)C)nn3)C2)c1 (configuration not stated)	·	·	·	·	·	i
Cc1ncc2c(c1CNS(=O)(=O)N(C)C)CCN(C(=O)/C=C/c1ccccc1F)C2	·	·	·	·	·	i
Cc1c(CCC(=O)NCCc2ccc(Cl)cc2)c(=O)oc2c(C)c(O)ccc12	·	i	·	i	-14.4%	i
Cn1c(NCc2ccccc2F)nc2cc(-c3cccc(C(F)(F)F)c3)sc2c1=O	25.9%	i	28.7%	i	6.5%	i
Cc1ccc(-c2nc3ccccc3c(=O)n2Cc2ccccc2)cc1	7.1%	13µM*	5.2%	i	-13.6%	?
SMILES	HT1080-NT tox	KB-V1 cytotox	HT1080 IDH1KD tx	KB-3-1 tox	ATXN2 expr inh	ATXN viability
COc1ccc2c(c1)C(CC(=O)NN)CCC2 (configuration not stated)	7.31µM*	?	1.64µM*	23.1µM*	0.0%	?
O=C(COc1ccccc1-c1ccccc1)N/N=C/c1ccc2ccccc2c1	?	?	1.16µM*	1.3µM*	?	?
COc1ccc(NC(=O)C2(C)Cc3c(-c4ccc5c(c4)OCO5)ccnc3O2)cc1 (configuration not stated)	?	?	?	16.4µM*	-7.5%	?
CCOC(=O)N1CCN(C(=O)/C(=C/c2ccccc2OC)NC(=O)c2ccccc2)CC1	0.4%	7.31µM*	9.0%	i	0.1%	i
COc1cc2c(cc1OC)CN(c1nc(-c3cccnc3)nc3ccccc13)CC2	18.4µM*	?	18.4µM*	i	?	?
CN(C)c1ccc(/C=C/c2cc3ccccc3cn2)cc1	·	i	·	1.46µM*	·	·
COc1cc2nc(C#N)nc(N)c2cc1OC	21.5%	·	16.1%	·	·	·
C[C@@H](O)CNC(=O)c1[nH]cnc1C(=O)Nc1ccc(CNC(=O)OC(C)(C)C)cc1	-6.9%	i	-6.7%	i	-6.6%	i
O=C(Nc1ccc(-c2nc3ccccc3s2)cc1)c1cc(-n2cnnc2)ccc1Cl	10µM*	i	11.2µM*	?	?	i
Cc1nc(-c2ccc(F)cc2)sc1CCNC(=O)c1ccccc1C(F)(F)F	·	i	·	i	-23.5%	?
C/C(=N\NC(=O)c1ccccc1)c1c(C)[nH]n(-c2ccccc2)c1=O	-18.9%	i	?	?	?	?
COc1cc(C2Nc3ccccc3C(=O)N2Cc2ccco2)cc(OC)c1OC (configuration not stated)	·	i	·	i	·	·
Cc1ccccc1C(=O)Nc1sc(C)c(C)c1C(=O)c1ccccc1	13.2%	7.31µM*	5.0%	i	-3.2%	i
COc1cc(C(=O)O/N=C2\C=CC(=O)C(C)=C2)cc(OC)c1OC	23.1µM*	?	?	?	36.7%	?
Cc1nc2c(-c3ccc(F)cc3)cnn2c(N)c1-c1ccc(F)cc1	3.0%	?	-0.2%	i	106.0%	i
CC(=O)Nc1ccc(NC(=O)CSc2nc3c([nH]c4ccccc43)c(=O)n2-c2ccccc2F)cc1	-28.5%	i	?	?	21.9%	?
O=C1c2ccccc2C(=O)N1C1C=CC=CC=C1	-3.2%	i	-0.2%	i	·	i
COc1ccccc1NC(=O)CSc1ncn(-c2ccccc2)n1	-4.1%	16.4µM*	-1.4%	i	3.0%	i
